Laboratory results: PubChem BioAssay (Tox21)
Records with an inconclusive call do not appear. The source made the active and inactive calls. Unless noted, calls follow the shape of the dose curve; as a rule, active = well fitted curve in the direction sought with a large enough effect in the repeat runs; inconclusive = weak or mixed curves; inactive = no such curve, though single readings can be large; an effect the other way counts as inactive or inconclusive.

Key:
[1] = qHTS assay for small molecules that induce genotoxicity in human embryonic kidney cells expressing luciferase-tagged ATAD5 (AID 651632); also: nearly all actives have a fitted effect of over 15% in size
Procedure, shortened: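 ATAD5-luc HEK293T, 2,000 cells/well; cpd or DMSO pin-transferred; 16 hr, 37C/5% CO2; Amplite 30 min RT; luminescence.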

[2] = qHTS assay for small molecule agonists of the p53 signaling pathway - cell viability (AID 651633; calls by dose curve;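 also: p53RE-bla HCT reporter cells with a stable beta-lactamase p53 reporter; series mostly up to about 83 µM; nearly all actives have a fitted effect of over 30% in size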)
Procedure, shortened: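 p53RE-bla cells, seeded at 4,000 per well and rested 5 h at 37 C/5% CO2, received compounds in DMSO for 16 h at 37 C. CellTiter-Glo was then added, and luminescence was read after 30 min at room temperature to gauge cytotoxicity.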

[3] = qHTS assay for small molecules that induce genotoxicity in human embryonic kidney cells expressing luciferase-tagged ATAD5 - cell viability (AID 651634; calls by dose curve; also: nearly all actives have a fitted effect of over 25% in size)
Procedure, shortened: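 Fluorescence from CellTiter-Fluor, reporting protease activity within live cells, served as the viability read-out. HEK293T cells carrying luciferase-tagged ATAD5 had been treated with compound for 15.5 hr at 37C.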

[4] = qHTS assay for small molecule disruptors of the mitochondrial membrane potential - cell viability (AID 720634; calls by dose curve;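 also: human HepG2 liver cancer cells; series mostly up to about 83 µM; nearly all actives have a fitted effect of over 20% in size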)
Procedure, shortened: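 Cells: HepG2, 2,000/well, attached overnight. Compound 1 hr, 37 C/5% CO2. +m-MPI dye, +CellTiter-Glo 30 min RT. Readout: luminescence (ATP).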

[5] = qHTS assay for small molecule disruptors of the mitochondrial membrane potential (AID 720635)
Procedure, shortened: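 HepG2 cells (2,000/well) attached overnight at 37C, then took compound for 1 hr at 37C, 5% CO2. Mito-MPS dye was added for 30 min; fluorescence was read at 490/535 nm (monomers) and 540/590 nm (aggregates).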

[6] = qHTS assay to test for compound auto fluorescence at 590 nm (red) in HepG2 cells (AID 720674)
Procedure, shortened: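 Compound auto-fluorescence is scored relative to Rose Bengal sodium, measured at 540/590 nm in live HepG2 cultures after 1 hr compound contact (37 C, 5% CO2).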

[7] = qHTS assay to test for compound auto fluorescence at 535 nm (green) in HepG2 cells (AID 720675)
[8] = qHTS assay to test for compound auto fluorescence at 460 nm (blue) in HEK293 cells (AID 720678)
Procedure, shortened: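 HEK293, 2,000 cells/well, 10% dialyzed FBS; attach 4-5 hr 37C; pin compound or DMSO; o/n 37C/5% CO2; fluorescence 405/460 nm; triamterene-equivalent units.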

[9] = qHTS assay to test for compound auto fluorescence at 590 nm (red) in HEK293 cells (AID 720679)
Procedure, shortened: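 Intensity at 540nm excitation and 590nm emission is reported as Rose Bengal sodium-equivalent autofluorescence. Measurements followed overnight exposure (37C, 5% CO2) of HEK293 cells, 2,000 per well, to 23 nL compound.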

[10] = qHTS assay to test for compound auto fluorescence at 535 nm (green) in HEK293 cells (AID 720680)
[11] = qHTS assay to test for compound auto fluorescence at 460 nm (blue) in HEK293 cell free culture (AID 720681)
Procedure, shortened: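 Test compounds were pinned into cell-free culture medium (DMEM with 10% FBS) and fluorescence was read directly at Ex/Em 405/460 nm. Signals were expressed as fluorescence equivalents of triamterene, with DMSO vehicle as control.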

[12] = qHTS assay to test for compound auto fluorescence at 535 nm (green) in HEK293 cell free culture (AID 720682)
Procedure, shortened: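 Cell-free medium (DMEM, 10% FBS) receives compound or DMSO by pintool. Plate read directly at Ex 485/Em 535 nm. Signal converted to fluorescein equivalency.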

[13] = qHTS assay to test for compound auto fluorescence at 590 nm (red) in HEK293 cell free culture (AID 720683)
Procedure, shortened: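 Tox21 10K library compounds were pinned into cell-free DMEM with 10% FBS and fluorescence was read at excitation 540 nm. Activity is expressed as Rose Bengal sodium equivalency.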

[14] = qHTS assay to test for compound auto fluorescence at 590 nm (red) in HepG2 cell free culture (AID 720684)
Procedure, shortened: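 Measured in medium alone (MEM containing 10% FBS) following pintool addition of compound; emission at 590 nm with 540 nm excitation, referenced to Rose Bengal sodium.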

[15] = qHTS assay to test for compound auto fluorescence at 460 nm (blue) in HepG2 cell free culture (AID 720685)
Procedure, shortened: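 Compound (23 nL) or DMSO pinned into cell-free MEM with 10% FBS; blue fluorescence read at 405/460 nm excitation/emission, expressed as auto-fluorescence equivalency to triamterene.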

[16] = qHTS assay to test for compound auto fluorescence at 535 nm (green) in HepG2 cell free culture (AID 720686)
[17] = qHTS assay to test for compound auto fluorescence at 460 nm (blue) in HepG2 cells (AID 720687)
Procedure, shortened: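 Cells (2,000/well in MEM with 10% FBS) attached overnight at 37 C, then were exposed to compound or DMSO for 1 hr at 37 C, 5% CO2. Fluorescence read at Ex/Em 405/460 nm, expressed as triamterene-equivalent signal.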

[18] = target: Glucocorticoid receptor (Homo sapiens) (UniProt P04150); assay: qHTS assay to identify small molecule agonists of the glucocorticoid receptor (GR) signaling pathway (AID 720691; active = well fitted activation curve with a large enough effect in the signal ratio in the repeat runs, not every such curve was filed as active; the % refers to the signal ratio)
Procedure, shortened: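 Fluorescence intensity from LiveBLAzer B/G FRET substrate (2 h, room temperature) reports beta-lactamase expression driven by the glucocorticoid response element in GR-bla HeLa cells after 18 h compound exposure at 37 C.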

[19] = target: Glucocorticoid receptor (Homo sapiens) (UniProt P04150); assay: qHTS assay to identify small molecule antagonists of the glucocorticoid receptor (GR) signaling pathway (AID 720692; active = well fitted inhibition curve with a large enough effect in the signal ratio in the repeat runs, not every such curve was filed as active; the % refers to the signal ratio)
Procedure, shortened: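 HeLa GR-bla cells; cmpd + dex 5 nM final, 18 h 37 C; LiveBLAzer B/G FRET substrate 2 h RT; fluorescence intensity read. Antagonist mode, qHTS.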

Measured: Potency

Glucocorticoid receptor (Homo sapiens), sequence (P04150 whole entry, looked up): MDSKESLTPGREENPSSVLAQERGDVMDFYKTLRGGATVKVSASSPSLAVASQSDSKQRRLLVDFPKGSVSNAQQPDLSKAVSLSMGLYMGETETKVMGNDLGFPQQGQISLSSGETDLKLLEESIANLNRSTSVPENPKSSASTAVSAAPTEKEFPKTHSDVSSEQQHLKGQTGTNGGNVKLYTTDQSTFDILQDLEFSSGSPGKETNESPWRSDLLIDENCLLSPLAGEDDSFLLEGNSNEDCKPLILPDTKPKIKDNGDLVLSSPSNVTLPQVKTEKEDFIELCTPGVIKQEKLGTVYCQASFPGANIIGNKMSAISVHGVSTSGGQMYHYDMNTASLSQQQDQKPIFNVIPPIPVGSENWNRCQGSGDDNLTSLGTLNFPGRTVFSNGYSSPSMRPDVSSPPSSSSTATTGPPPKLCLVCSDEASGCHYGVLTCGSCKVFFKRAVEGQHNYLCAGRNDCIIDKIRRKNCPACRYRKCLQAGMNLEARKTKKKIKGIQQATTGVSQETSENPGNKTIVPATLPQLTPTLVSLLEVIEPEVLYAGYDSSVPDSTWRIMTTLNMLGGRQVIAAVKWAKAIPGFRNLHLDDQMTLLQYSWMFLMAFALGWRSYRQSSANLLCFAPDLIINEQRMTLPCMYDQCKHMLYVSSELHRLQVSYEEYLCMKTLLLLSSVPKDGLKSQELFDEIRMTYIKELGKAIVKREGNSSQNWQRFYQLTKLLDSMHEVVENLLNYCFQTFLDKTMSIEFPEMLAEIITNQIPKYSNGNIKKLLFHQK

O=S(=O)(Cl)Cl
not listed: [19]
inactive: all other assays above

CCC1(C2=NCCN2)Cc2ccccc2O1 (centres undefined)
not listed: [18] | [19]
inactive: all other assays above

Clc1ccccc1
not listed: [13] | [18]
inactive: all other assays above

CCOP(=O)(O)C(N)=O
not listed: [5] | [18]
inactive: all other assays above

Cc1ccc(N)c(C)c1
not listed: [18] | [19]
inactive: all other assays above

CCC[N+](CCC)(CCC)CCC
not listed: [5] | [18] | [19]
inactive: all other assays above

CCCCC1C(=O)NC(=O)N(C2CCCCC2)C1=O (centres undefined)
not listed: [4]
inactive: all other assays above

CN(C1CCCCC1)C1CCCCC1
not listed: [5] | [6] | [8]
inactive: all other assays above

C=CCOCC1CO1 (centres undefined)
not listed: [4] | [5] | [6] | [14] | [19]
inactive: all other assays above

CCCSP(=S)(OCC)Oc1ccc(SC)cc1 (centres undefined)
not listed: [4] | [5] | [18] | [19]
inactive: all other assays above

O=C(O)c1cc(I)cc(I)c1I
not listed: [2] | [14]
inactive: all other assays above

NNCCO
not listed: [4] | [5] | [18] | [19]
inactive: all other assays above

C[C@H]1[C@@H]2Cc3ccc(O)cc3[C@@]1(C)CCN2C
not listed: [4]
inactive: all other assays above

CCNC(=O)NC(=O)/C(C#N)=N/OC
not listed: [4] | [5] | [8] | [18] | [19]
inactive: all other assays above
